Screen size: about 370,000 compounds; about 2,100 (0.57%) were called active. Shown is part of a subset that was picked to be rich in actives. Unmarked numbers belong to inactive results.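 How the source made its calls: active means inhibition above mean plus 3 SD of compounds lying within the high and low control bounds (cut at about 19% in these data); inactive means the rest.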

Here are results for 58 compounds from PubChem BioAssay AID743126 (The Scripps Research Institute Molecular Screening Center, 2013).

The target in the experiment is Group 3 secretory phospholipase A2 (Homo sapiens) (UniProt Q9NZ20). Nature of the experiment: human group III sPLA2 inhibitors, primary screen, biochemical, QFRET, BODIPY PC-A2 liposome substrate (AID 743126).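 Further: 0% = median of test compound wells and 100% = no enzyme DMSO wells.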 The conditions noted are these: QFRET BODIPY PC-A2 liposome hydrolysis, fluorescence; at 12.2 µM; stronger effect = higher value.
Group 3 secretory phospholipase A2 (Homo sapiens), sequence (Q9NZ20 whole entry, looked up): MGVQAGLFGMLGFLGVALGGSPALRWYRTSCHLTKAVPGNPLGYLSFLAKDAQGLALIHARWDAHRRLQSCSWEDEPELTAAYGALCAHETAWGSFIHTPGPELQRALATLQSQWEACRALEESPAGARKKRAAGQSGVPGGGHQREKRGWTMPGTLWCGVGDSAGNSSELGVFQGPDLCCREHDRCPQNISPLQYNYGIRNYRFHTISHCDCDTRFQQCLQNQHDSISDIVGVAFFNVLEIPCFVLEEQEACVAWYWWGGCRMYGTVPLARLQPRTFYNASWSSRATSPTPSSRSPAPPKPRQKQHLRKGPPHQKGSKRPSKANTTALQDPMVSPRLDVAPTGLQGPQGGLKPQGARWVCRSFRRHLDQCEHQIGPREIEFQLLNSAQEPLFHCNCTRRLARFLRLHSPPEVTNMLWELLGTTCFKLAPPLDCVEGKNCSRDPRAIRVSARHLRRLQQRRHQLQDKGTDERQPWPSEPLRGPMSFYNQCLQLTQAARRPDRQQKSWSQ
As for `O=C(NNC(=S)NCCCN1CCOCC1)c1ccncc1`, the inhibition is -1.42%. Take `COc1ccccc1NC(=O)COC(=O)COc1ccccc1F`: the inhibition was -4.78%.

As for `O=C(Nc1cc(Cl)cc(Cl)c1)OCCN1CCCC12CCC(c1ccccc1)CC2` (stereo not drawn), the inhibition was -8.41%. Then `C#CCCCc1nc2ccccc2c(=O)n1N`, with 21.1% (active); and `O=C(OC12CCCN(C1)/C(=C/c1cccnc1)C2)C1CCCC1` (stereo not drawn), with -0.59%. Then `CCCOc1ccc(Oc2c(Cl)cnn(Cc3cccc4ccccc34)c2=O)cc1`, with 3.84%; and `C[C@@H]1ON(C)[C@H]2C[C@H]3c4[nH]c5cccc(-c6ccc7c(c6)OCO7)c5c4CCN3C[C@@H]12`, with -5.9%. In the case of `Oc1ccc(/C=C/c2c(F)cccc2F)c2cccnc12`, the inhibition was 16%. Then `CC(C)(C)c1ccc(C(=O)Nc2cc(Cl)c(Br)cc2C(=O)O)cc1`, with -12.9%; and `O=C(CSc1nnc(SCc2ccc(Cl)cc2)s1)N/N=C/c1ccccc1Cl`, with -4.99%.

As to `CC1=CC(C)(C)NC(=S)N1c1ccccc1`, the inhibition is 20.1% (active). `C=C(C)C1CC23C(=O)C4(C(=O)c5ccccc5)C[C@@]5(C)CCC(CC2C1(C)C)(C4=O)C35OC` (stereo partly drawn): the inhibition is 4.03%. Then `CN(C)S(=O)(=O)c1cccc(NC(=O)COC(=O)/C=C/c2cccs2)c1`, with -11.5%; and `COc1ccc(C(N)c2csc(NC(=O)Nc3cccc(C(F)(F)F)c3)n2)cc1` (stereo not drawn), with 27.4% (active); and `Clc1ccc(-n2c(COc3ccccc3)nnc2SCc2nc3ccccc3[nH]2)cc1`, with -11.3%.

`CC(C)(C)NC(=O)C(c1cccnc1)N(C(=O)c1cnco1)c1ccc(C(C)(C)C)cc1` (stereo not drawn): the inhibition is -5.08%. Then `Cc1ccc(S(=O)(=O)N2CCOCC2)cc1C(=O)Nc1ccccc1N1CCCC1`, with 1.07%. The figure for `CCOc1ccc(-c2n[nH]c(=S)n2/N=C/c2cc3c(cc2[N+](=O)[O-])OCO3)cc1` is 1.67%; for `CC(C)CNC(=S)NNC(=O)c1nn(C)cc1Cl` it is 17.9%; for `CCOc1ccc(/C=N/NC(N)=S)cc1` it is 19.5% (active). The figure for `C=CCN1C(=O)[C@H](CC(=O)N2CCN(C(=O)OCC)CC2)[C@@]2(C(=O)OCC)CCCC=C12` is -3.08%. Consider `O=C(CCl)NC1CCCCN(Cc2cccc(C(F)(F)F)c2)C1=O` (stereo not drawn), for which the inhibition is 7.99%.

`COc1ccc(OCC(=O)NCCc2ccc(S(N)(=O)=O)cc2)cc1`: the inhibition was 0.5%. The figure for `CCOc1ccc(Oc2c(Cl)cnn(-c3ccc(C)cc3)c2=O)cc1` is 8.12%; for `Cc1ccccc1NC(=O)COC(=O)c1ccc(Sc2ncn[nH]2)c([N+](=O)[O-])c1` it is -13.9%.

For `NC(Cc1ccccc1)c1csc(Nc2cc(Oc3ccccc3)ncn2)n1` (stereo not drawn), the inhibition is 30.9% (active). The figure for `COc1ccc(-n2c(COc3ccc(C)cc3)nnc2SCC(=O)Nc2ccc(Oc3ccccc3)cc2)cc1` is -8.43%; for `Nc1ccc2nn(-c3ccc(Cl)cc3)nc2c1` it is 0.58%. Regarding `CC(=O)N1CCCN(C2=Nc3ccccc3Sc3ccccc32)CC1`, the inhibition was -5.38%.

On to `O=C(CNC(=O)c1ccccc1)OC(C(=O)Nc1cc([N+](=O)[O-])ccc1F)c1ccccc1` (stereo not drawn), for which the inhibition was 10.8%. `CC(C)(C)C(=O)c1c(N)[nH]c(C(=O)c2ccccc2)c1-c1ccc(F)cc1`: the inhibition was 5.32%. Consider `C=CCN1C(=O)[C@@H](CC(=O)NCC2CCCCC2)[C@]2(C(=O)OC)CCCCC=C12`, for which the inhibition was -6.71%. The figure for `CCOC(=O)c1cccc(NC(=O)CN(C)S(=O)(=O)c2ccc(-c3cocn3)s2)c1` is -2.93%; for `COC(=O)[C@]12C[C@H](CC(=O)NCC34CC5CC(CC(C5)C3)C4)C(=O)N(Cc3ccc(Cl)cc3Cl)C1=C[C@H](COCc1ccccc1)O[C@@H]2C` it is -6.39%; for `C/C(=N\NS(=O)(=O)c1cccc([N+](=O)[O-])c1)c1cc2ccccc2o1` it is 3.51%.

`COc1ccnc(C(=O)N2CCC(Oc3cccnc3)CC2)c1`: the inhibition was 3.64%.

Consider `Cc1ccc(NC(=O)C2CC2c2ccccc2)cc1` (stereo not drawn), for which the inhibition was -0.8%.

With `CC(C)C(C#CC1CC1)N(Cc1ccc2c(c1)OCO2)C(N)=NC(=O)/C=C/c1cccc(C(F)(F)F)c1` (stereo not drawn), the inhibition is 3.76%. For `CCOc1ccc(-n2c(SCC(=O)Nc3cc(C)c(NC(=O)c4ccccc4)cc3OC)nnc2-c2cccs2)cc1`, the inhibition is -11.7%.

For `CCCCn1c(N)c(N(CCOC)C(=O)c2sc3ccccc3c2Cl)c(=O)[nH]c1=O`, the inhibition was 5.32%. Then `CSc1ccccc1NC(=O)CN(C)CC(=O)Nc1ccc(Cl)cc1[N+](=O)[O-]`, with -3.92%.

With `COC(=O)C[C@@H]1CC[C@H]2[C@@H](COc3ccc(NS(=O)(=O)CC(F)(F)F)cc3C(=O)N2C)O1`, the inhibition is 6.09%.

`Cc1nc(CNc2ncnc3ccc(-c4ccc5c(c4)OCO5)cc23)cs1`: the inhibition was -8.39%. As for `CCCCn1c(=S)[nH]c2ccccc2c1=O`, the inhibition is 25.3% (active). Then `Cc1ccc(CN2CCCCC(NC(=O)C3CCCCC3)C2=O)cc1` (stereo not drawn), with 2.08%; and `CCC(=O)Nc1ccc2c(c1)C(=O)N(C)[C@@H]1CC[C@@H](CC(=O)NCCc3ccccc3)O[C@H]1CO2`, with 4.64%; and `CC1CCN(C(=S)NC(=O)c2ccccc2Br)CC1`, with 16.3%. For the compound `Brc1ccccc1C1Nc2cccc3cccc(c23)N1`, the inhibition is 27.1% (active). Consider `Cc1nn(C)cc1C(=O)NNC(=S)Nc1ccc(Cl)cc1`, for which the inhibition is 7.95%.

In the case of `COc1ccc(S(=O)(=O)NCCCCOc2ccc(Cl)cc2)cc1`, the inhibition is -35.8%. On to `CCCCCCCCNS(=O)(=O)/C=C/c1cc(C)ccc1CNC(=O)OC(C)(C)C`, for which the inhibition was -4.97%. Then `COC(=O)C1CN(Cc2cn(Cc3ccc(F)cc3)nn2)CCS(=O)(=O)N1Cc1ccc(Cl)cc1` (stereo not drawn), with -11.8%; and `COc1cc(/C=N/n2c(C)n[nH]c2=S)ccc1OCc1ccccc1`, with 20.9% (active); and `CCC(NC(=O)C1C2C=CC3(CN(Cc4ccccc4)C(=O)C13)O2)c1ccccc1` (stereo not drawn), with -3.46%. `c1coc(CCNc2ncnc3ccc(-c4ccc5c(c4)OCO5)cc23)c1`: the inhibition was -19.4%. Then `C/C(=N\NC(=S)Nc1ccc(C)cc1)c1cc2ccccc2o1`, with 23.9% (active).

Take `CN(C)S(=O)(=O)c1cccc(NC(=S)N/N=C/C(=O)c2ccccc2)c1`: the inhibition is 24% (active). As for `NC(c1csc(NC(=O)Nc2ccccc2Oc2ccccc2)n1)c1ccccc1Cl` (stereo not drawn), the inhibition is 24.4% (active).
